Experiment [1] deals with TRPC4 beta (transient receptor potential cation channel C4), mouse. As to the kind of experiment: TRPC4 cation channel opening, retest – cell-based, Fluo4 calcium, HEK293 TRPC4beta/mu-opioid, duplicates, 10 µM, confirmation (AID 2426;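 active = fluorescence ratio normalized to control raised more than 50% in primary screen plus both repeat runs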). Conditions: Fluo4 calcium fluorescence, at 10 µM; hits give high values.
Experiment [2] concerns transient receptor potential cation channel C4 beta (TRPC4), mouse. As to the kind of experiment: TRPC4 cation channel opening, second retest – cell-based, second round, Fluo4, HEK293 TRPC4beta/mu-opioid, 1 µM, confirmation (AID 2461;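 active = primary screen active and over 50% activation in each of two duplicate runs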). Particulars: Fluo4 calcium fluorescence, at 1 µM; hits give high values.
Experiment [3] deals with TRPC4 (transient receptor potential cation channel C4 beta), mouse. Nature of the experiment: potentiation of DAMGO EC20 TRPC4 response – cell-based, second round, Fluo-4, HEK293 TRPC4beta/mu-opioid, 1 µM, confirmation (AID 2554;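 active = primary screen hit whose fluorescence ratio, in both repeats, exceeds the weak agonist control mean by 3 SD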). Particulars: DAMGO EC20, Fluo-4 calcium flux, at 1 µM; hits give high values.
Experiment [4] relates to TRPC4 beta (transient receptor potential cation channel C4), mouse. As to the kind of experiment: potentiation of DAMGO EC20 TRPC4 response – cell-based, Fluo-4, HEK293 TRPC4beta/mu-opioid, confirmation (AID 2555;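 active = primary screen hit whose calcium fluorescence ratio, in both repeats, exceeds the weak agonist control mean by 3 SD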). Particulars: DAMGO EC20, Fluo-4 calcium flux, at 10 µM; hits give high values. In general terms: A change in cytosolic calcium serves as a functional read-out for many receptors and channels.

The target of experiment [5] is Short transient receptor potential channel 4 (Mus musculus) (UniProt Q9QUQ5). As to the kind of experiment: blockers of DAMGO-evoked TRPC4 calcium flux – cell-based, Fluo4, HEK293 TRPC4beta/mu-opioid, confirmation (AID 2636;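 active = calcium signal cut by more than 3 SD below the full-agonist control yet still positive, in both repeats and the earlier primary screen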). Conditions: at 10 µM; hits give high values.
The target is the same in experiment [6]. Nature of the experiment: blockers of DAMGO-evoked TRPC4 calcium flux – cell-based, second round, Fluo4, HEK293 TRPC4beta/mu-opioid, 1 µM, confirmation (AID 2637;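 active = calcium signal ratio cut to more than 3 SD under the fully stimulated control mean yet still positive, in both repeats and the primary screen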;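 for inhibition: percent of integrated ratio relative to wells lacking test compound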). Particulars: at 1 µM; hits give high values.
For experiment [7] the target is unchanged. As to the kind of experiment: calcium entry via TRPC4 opening agents – cell-based, HEK293 TRPC4/mu-opioid, Fluo-4 calcium, dose response (AID 434937;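 active = primary screen activator hit with a dose response curve and TRPC4 channel activation at any tested dose; inactive = no activation, no dose response, or not a primary hit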).
The target is the same in experiment [8]. As to the kind of experiment: potentiation of DAMGO-evoked TRPC4 calcium signal – cell-based, HEK293 TRPC4/mu-opioid, Fluo-4 calcium, EC20 DAMGO, dose response (AID 434941;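 active = earlier screen potentiator hit that boosts the TRPC4 ion channel at some dose, with a dose response; inactive = no potentiation, no dose response, or not a prior hit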;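 note: calcium entry triggered by an EC20 dose of DAMGO at the co-expressed mu-opioid receptor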).
Experiment [9] has as its target Short transient receptor potential channel 6 (Mus musculus) (UniProt Q61143). As to the kind of experiment: TRPC6 blockade by TRPC4 inhibitor hits – cell-based, HEK293, membrane potential dye, duplicate, selectivity assay for TRPC4 inhibitor project, confirmation (AID 434948;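 active = active in primary screen and both duplicates, each dropping signal beyond three positive-control SD with fluorescence still positive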). Particulars: HEK293 TRPC6, membrane potential dye fluorescence, at 10 µM, stimulated with maximal-effect acetylcholine; hits give high values.

The target is the same in experiment [10]. Nature of the experiment: TRPC6 opening by TRPC4 activator hits – cell-based, HEK293, membrane potential dye, duplicate, selectivity assay for TRPC4 activator project, confirmation (AID 434950;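 active = membrane potential signal rise above negative control mean plus 3 SD in both duplicates, also active in the earlier TRPC4 screen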). Conditions: HEK293 TRPC6, membrane potential fluorescence, at 10 µM; activation: hits give high values; outcome: activation.
Experiment [11] has the same target. As to the kind of experiment: positive modulators of mouse TRPC6 channel – HEK293 cells, membrane potential dye, duplicate, selectivity assay for TRPC4 potentiator project, confirmation (AID 434952;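 active = compound raising the membrane signal above positive-control mean plus 3 SD in both repeats, and a primary screen hit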). Particulars: HEK293 TRPC6, membrane potential dye fluorescence, at 10 µM, maximal acetylcholine added after compound; hits give high values.
For experiment [12], the target named is Short transient receptor potential channel 4 (Mus musculus) (UniProt Q9QUQ5). Nature of the experiment: calcium flux activators in TRPC4/5HT1a cells, counter-screen for TRPC4 activator project, cell-based, second counter screen, HEK293 TRPC4/5HT1a, Fluo-4 (AID 434977;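 active = calcium signal rise above buffer-control mean plus 5 SD in both duplicates, and also a hit in the primary screen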). Conditions: Fluo-4 calcium flux, at 10 µM; hits give high values.
Experiment [13] in a line: serotonin-gated TRPC4 signal block – cell-based, second counter screen, HEK293 TRPC4/5HT1a, Fluo-4, counter-screen for TRPC4 inhibitor project, confirmation (AID 434978;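 active = primary screen active whose calcium signal fell more than 3 SD beyond the full-serotonin control mean in both duplicate plates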;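 for outcome: serotonin given first at submaximal then at maximal dose after compound preincubation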). Conditions: Fluo-4 calcium flux, at 10 µM, serotonin added to trigger calcium flux; hits give high values.
Experiment [14] relates to TRPC4 (mouse), co-expressed with 5HT1a in HEK293. Nature of the experiment: enhancement of serotonin-evoked TRPC4 response – cell-based, second counter screen, HEK293 TRPC4/5HT1a, Fluo-4, counter-screen for TRPC4 potentiator project, confirmation (AID 434979). Particulars: Fluo-4 calcium flux, at 10 µM, serotonin added at its EC20 dose; hits give high values. (A counterscreen serves to expose hits that act by an unwanted route or on another target.)

Experiment [15] in a line: nonspecific calcium rise without TRPC4 – cell-based, HEK293 mu-opioid receptor line, counter-screen for TRPC4 activator project, confirmation (AID 449723;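 active = hit in primary screen, with calcium signal over 5 SD above buffer well mean in both duplicates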;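 note: counter screen cells carry the mu-opioid receptor alone and lack TRPC4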). Particulars: HEK293 mu-opioid cells, Fluo-4 calcium fluorescence, at 10 µM; hits give high values.
Experiment [16] in a line: nonspecific potentiation of DAMGO calcium response – cell-based, HEK293 mu-opioid receptor line, counter-screen for TRPC4 allosteric potentiator project, confirmation (AID 449724;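 active = calcium signal rise more than 3 SD above the low-dose agonist control mean, in both duplicate plates and the primary screen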;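 note: HEK293 cells carrying mu-opioid receptor only with no TRPC4 channel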). Conditions: HEK293 mu-opioid receptor cells, Fluo-4 calcium flux, at 10 µM, compound added before EC20 DAMGO stimulus; hits give high values.

For part of these data: Results with a measured potency or affinity are listed apart. Active and inactive are the calls of the source.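 Rule for the calls, unless noted: active = signal rise over 3 SD above mean of control wells given weak agonist, in both repeats and first screen; inactive = the rest.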

Sequence of Short transient receptor potential channel 6 (Mus musculus) (Q61143 whole entry, looked up): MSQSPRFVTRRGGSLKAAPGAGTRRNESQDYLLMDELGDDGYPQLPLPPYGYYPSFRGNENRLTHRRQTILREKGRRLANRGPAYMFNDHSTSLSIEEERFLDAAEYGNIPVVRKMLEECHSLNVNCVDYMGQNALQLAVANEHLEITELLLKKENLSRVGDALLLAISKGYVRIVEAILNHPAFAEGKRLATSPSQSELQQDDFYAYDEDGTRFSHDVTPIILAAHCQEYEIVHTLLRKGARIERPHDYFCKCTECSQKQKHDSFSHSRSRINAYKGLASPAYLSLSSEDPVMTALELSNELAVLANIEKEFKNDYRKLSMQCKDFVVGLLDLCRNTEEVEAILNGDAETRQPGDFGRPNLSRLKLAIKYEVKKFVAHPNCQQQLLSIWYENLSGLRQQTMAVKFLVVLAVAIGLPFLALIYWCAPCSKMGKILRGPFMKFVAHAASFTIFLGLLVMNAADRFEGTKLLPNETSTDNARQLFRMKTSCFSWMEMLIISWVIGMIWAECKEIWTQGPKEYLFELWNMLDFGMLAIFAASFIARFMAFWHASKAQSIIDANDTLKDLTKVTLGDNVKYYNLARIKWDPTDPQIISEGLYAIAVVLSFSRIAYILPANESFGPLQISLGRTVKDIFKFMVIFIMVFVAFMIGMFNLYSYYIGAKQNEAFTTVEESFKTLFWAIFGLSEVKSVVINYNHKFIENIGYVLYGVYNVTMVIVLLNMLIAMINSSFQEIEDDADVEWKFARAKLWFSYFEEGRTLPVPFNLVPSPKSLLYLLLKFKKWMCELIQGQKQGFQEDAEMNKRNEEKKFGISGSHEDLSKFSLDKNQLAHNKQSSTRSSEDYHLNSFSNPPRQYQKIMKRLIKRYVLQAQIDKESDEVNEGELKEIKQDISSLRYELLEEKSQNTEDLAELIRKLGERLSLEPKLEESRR
Sequence of Short transient receptor potential channel 4 (Mus musculus) (Q9QUQ5 whole entry, looked up): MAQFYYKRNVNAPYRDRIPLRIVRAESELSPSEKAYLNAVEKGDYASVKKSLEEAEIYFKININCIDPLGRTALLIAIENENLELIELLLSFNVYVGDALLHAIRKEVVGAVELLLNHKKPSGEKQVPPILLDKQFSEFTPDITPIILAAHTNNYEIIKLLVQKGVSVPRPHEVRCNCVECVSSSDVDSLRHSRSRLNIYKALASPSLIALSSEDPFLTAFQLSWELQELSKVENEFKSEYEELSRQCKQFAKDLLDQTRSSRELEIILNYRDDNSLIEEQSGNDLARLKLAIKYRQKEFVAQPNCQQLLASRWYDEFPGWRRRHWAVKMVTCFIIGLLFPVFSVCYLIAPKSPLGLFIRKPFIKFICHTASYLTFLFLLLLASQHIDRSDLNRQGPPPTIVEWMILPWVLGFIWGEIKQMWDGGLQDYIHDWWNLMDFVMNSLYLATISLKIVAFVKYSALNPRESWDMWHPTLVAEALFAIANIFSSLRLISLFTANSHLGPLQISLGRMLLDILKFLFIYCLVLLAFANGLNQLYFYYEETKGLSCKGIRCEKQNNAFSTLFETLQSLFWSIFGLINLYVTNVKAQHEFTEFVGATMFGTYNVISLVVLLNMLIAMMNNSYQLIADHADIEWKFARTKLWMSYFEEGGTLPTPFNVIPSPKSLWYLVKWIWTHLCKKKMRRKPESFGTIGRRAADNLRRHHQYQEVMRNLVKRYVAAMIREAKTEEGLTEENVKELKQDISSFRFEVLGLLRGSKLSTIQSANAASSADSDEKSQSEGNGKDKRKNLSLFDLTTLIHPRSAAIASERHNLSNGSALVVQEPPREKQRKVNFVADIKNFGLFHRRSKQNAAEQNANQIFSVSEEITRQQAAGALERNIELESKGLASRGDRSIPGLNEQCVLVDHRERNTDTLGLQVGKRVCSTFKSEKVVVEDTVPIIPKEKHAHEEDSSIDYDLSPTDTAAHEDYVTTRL

For orientation: inhibition means the drop in the measured response relative to a control, in per cent. On to `CCOC(=O)c1c(N)sc(C(O)(C(F)(F)F)C(F)(F)F)c1-c1ccccc1`, for which the result in [1], in experiment [2], in experiment [3], in experiment [4], in [6] and in experiment [7] was inactive. Further, the result in [8], in experiment [9], in experiment [10], in experiment [11], in [12] and in [14] was inactive. The result in [15] and in [16] was inactive. Further, the inhibition was 66% (active) in [5] and 36.8% (active) in [13].
Take `CN1CCN(c2ccc(NC(=O)c3ccc(-c4ccc(Cl)cc4)o3)cc2)CC1`: the outcome in experiment [1], in experiment [2], in experiment [3], in experiment [4], in [7] and in experiment [8] was inactive. In addition, the compound was classed as inactive in experiment [9], in experiment [10], in [11], in experiment [12], in [13] and in [14]. Also, the result in experiment [15] and in [16] was inactive. Further, the inhibition in experiment [5] is 85% (active); in experiment [6], 58% (active).
In the case of `Clc1ccc(CN2C3=NCCN3c3ccccc32)cc1Cl`, the outcome in [1], in [2], in experiment [3], in experiment [4], in [5] and in experiment [7] was inactive. Also, the result in experiment [8], in experiment [9], in experiment [10], in [11], in [12] and in experiment [14] was inactive. The outcome in [15] and in [16] was inactive. For the same compound, the inhibition in experiment [6] is 65% (active); in [13], 20.3% (active).
As to `O=C(CSc1nc(=O)n(CCN2CCOCC2)c2c1CCC2)Nc1ccc(OC(F)(F)F)cc1`, the result in [1], in experiment [2], in experiment [3], in experiment [4], in [6] and in experiment [7] was inactive. Also, the result in [8], in experiment [9], in experiment [10], in experiment [11], in [12] and in [13] was inactive. Further, the result in experiment [14], in experiment [15] and in experiment [16] was inactive. Further, in experiment [5], the inhibition is 69% (active).
`O=C(c1ccc(Cl)c(Cl)c1)N(Cc1ccco1)c1ccc(O)cc1`: the outcome in experiment [1], in experiment [2], in [3], in [4], in [6] and in experiment [7] was inactive. The outcome in [8], in [9], in experiment [10], in experiment [11], in [12] and in [14] was inactive. Moreover, the outcome in experiment [15] and in [16] was inactive. Besides, the inhibition was 94% (active) in experiment [5] and 32% (active) in [13].
Turning to `CCCOc1ccc(-c2nc(SCc3ccccc3)[nH]c(=O)c2C#N)cc1OC`, the result in experiment [1], in [2], in experiment [3], in experiment [4], in experiment [6] and in experiment [7] was inactive. Besides, the result in experiment [8], in [9], in experiment [10], in [11], in experiment [12] and in experiment [13] was inactive. In addition, the result in experiment [14], in experiment [15] and in [16] was inactive. Besides, the inhibition in experiment [5] is 66% (active).
On to `Cc1nn(-c2nc3ccccc3n2Cc2ccccc2)c2c1C(=O)CC(C)(C)C2`, for which the result in experiment [1], in experiment [2], in experiment [3], in experiment [4], in experiment [6] and in experiment [7] was inactive. Also, the result in experiment [8], in experiment [9], in experiment [10], in experiment [11], in experiment [12] and in experiment [14] was inactive. The result in experiment [15] and in experiment [16] was inactive. The inhibition is 72% (active) in experiment [5] and 13.5% (active) in [13].
With `Cc1nn(C(=O)c2cccc([N+](=O)[O-])c2)c(C)c1Sc1ccccc1`, the outcome in experiment [1], in experiment [2], in experiment [3], in [4], in [6] and in experiment [7] was inactive. Besides, the outcome in [8], in experiment [9], in experiment [10], in experiment [11], in [12] and in experiment [14] was inactive. For the same compound, the outcome in experiment [15] and in experiment [16] was inactive. In addition, the inhibition in experiment [5] was 88% (active); in experiment [13], 32.5% (active).
`CCCn1c(=O)c2ccccc2n2c(SCCOc3ccc(C)cc3)nnc12`: the outcome in experiment [1], in experiment [2], in experiment [3], in experiment [4], in experiment [6] and in experiment [7] was inactive. The result in [8], in [9], in experiment [10], in [11], in experiment [12] and in [14] was inactive. Further, the result in [15] and in experiment [16] was inactive. For the same compound, the inhibition in experiment [5] was 77% (active); in [13] it was 46.3% (active).
With `Cc1nc2scc(-c3ccccc3)c2c(=O)n1N=C1C=CC(=O)C=C1`, the result in [1], in experiment [2], in experiment [3], in experiment [4], in [6] and in experiment [7] was inactive. Further, the result in experiment [8], in experiment [9], in experiment [10], in experiment [11], in experiment [12] and in experiment [14] was inactive. The result in experiment [15] and in experiment [16] was inactive. For the same compound, the values for the inhibition in experiment [5] and in experiment [13] were 69% (active) and 21% (active), respectively.
For the compound `Fc1ccccc1COc1ccccc1CNCc1ccncc1`, the outcome in [1], in experiment [2], in experiment [3], in [4], in [6] and in experiment [7] was inactive. Moreover, the outcome in experiment [8], in [9], in experiment [10], in [11], in experiment [12] and in experiment [13] was inactive. The result in experiment [14], in experiment [15] and in experiment [16] was inactive. In [5], the inhibition is 79% (active).
Turning to `CCc1ccc2nc(N=C(N)N)nc(C)c2c1`, the result in [1], in experiment [2], in experiment [3], in [4], in [6] and in experiment [7] was inactive. The outcome in experiment [8], in experiment [9], in [10], in experiment [11], in [12] and in experiment [13] was inactive. In addition, the result in experiment [14], in experiment [15] and in experiment [16] was inactive. Also, in [5], the inhibition was 93% (active).
For `Cc1cc(C(=O)N/N=C\c2cc(C(C)(C)C)ccc2O)n[nH]1`, the outcome in [1], in experiment [2], in experiment [3], in experiment [4], in experiment [6] and in [7] was inactive. In addition, the result in experiment [8], in experiment [9], in experiment [10], in [11], in [12] and in [14] was inactive. For the same compound, the result in [15] and in [16] was inactive. Besides, the inhibition in [5] was 84% (active); in experiment [13], 24.2% (active).
For `CC1CCCN(CCCN2C(=O)C3C(C(=O)Nc4ccc(Cl)cc4)C4C=CC3(O4)C2C(=O)NC2CCCCC2)C1` (stereo not given), the outcome in experiment [1], in [2], in experiment [3], in experiment [4], in [7] and in experiment [8] was inactive. For the same compound, the compound was classed as inactive in experiment [9], in [10], in experiment [11], in experiment [12], in experiment [14] and in experiment [15]. Moreover, in [16], the result was inactive. Also, the inhibition was 97% (active) in [5], 63% (active) in experiment [6] and 26.1% (active) in experiment [13].
On to `OC(COc1ccccc1)CN1C2=NCCCN2c2ccccc21` (stereo not given), for which the result in experiment [1], in experiment [2], in experiment [3], in experiment [4], in experiment [6] and in [7] was inactive. The outcome in [8], in experiment [9], in experiment [10], in experiment [11], in [12] and in experiment [13] was inactive. The outcome in experiment [14], in [15] and in [16] was inactive. Besides, the inhibition in experiment [5] is 84% (active).

The values above are taken from PubChem BioAssay.
